Legend:
Test in all cases: log2 ratio of Biotin-Ahx-Ub-VS probe labelling (fragment/DMSO); higher = less target engagement (more negative = stronger competition), active = hit call of the paper (q ≤ 0.05, log2 ratio ≤ -1)
Details in all cases: compound concentration: 200 uM; treatment time: 3 h
USP9X = USP9X (UniProt Q93008)
How it was run: (§1)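 Labelled DUBs from HEK293T lysate were NeutrAvidin-enriched, digested with LysC and trypsin, and run by diaPASEF LC-MS/MS. Before that, each 495 µg sample in Tris/CHAPS/IGEPAL buffer with protease inhibitors was treated in triplicate with fragment at 200 µM or vehicle for 3 h, then with Biotin-Ahx-Ub-VS at 0.5 µM final for 1 h. Values are average log2 ratios of fragment over vehicle by unpaired t-test, based on global-median-normalised Spectronaut label-free quantities from proteins with ≥2 unique peptides.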

UniProt O00487 = target: UniProt O00487
How it was run: as §1

UniProt O00507 = target: UniProt O00507
How it was run: as §1

UniProt P51784 = target: UniProt P51784
How it was run: as §1

UniProt Q5T2D3 = target: T1, UniProt Q5T2D3
T1 sequence (whole entry): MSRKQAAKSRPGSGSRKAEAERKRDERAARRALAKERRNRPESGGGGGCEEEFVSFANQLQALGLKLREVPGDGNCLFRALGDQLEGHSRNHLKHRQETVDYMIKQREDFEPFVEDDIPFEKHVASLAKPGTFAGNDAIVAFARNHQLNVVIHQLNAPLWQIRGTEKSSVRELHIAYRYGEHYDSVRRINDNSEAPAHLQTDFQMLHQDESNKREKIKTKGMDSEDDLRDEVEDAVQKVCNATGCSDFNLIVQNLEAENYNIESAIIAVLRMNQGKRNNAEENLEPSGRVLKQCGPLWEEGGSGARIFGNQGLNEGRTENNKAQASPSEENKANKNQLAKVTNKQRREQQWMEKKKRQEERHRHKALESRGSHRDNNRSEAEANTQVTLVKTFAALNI
How it was run: as §1

UniProt Q8TE49 = target: T2, UniProt Q8TE49
T2 sequence (whole entry): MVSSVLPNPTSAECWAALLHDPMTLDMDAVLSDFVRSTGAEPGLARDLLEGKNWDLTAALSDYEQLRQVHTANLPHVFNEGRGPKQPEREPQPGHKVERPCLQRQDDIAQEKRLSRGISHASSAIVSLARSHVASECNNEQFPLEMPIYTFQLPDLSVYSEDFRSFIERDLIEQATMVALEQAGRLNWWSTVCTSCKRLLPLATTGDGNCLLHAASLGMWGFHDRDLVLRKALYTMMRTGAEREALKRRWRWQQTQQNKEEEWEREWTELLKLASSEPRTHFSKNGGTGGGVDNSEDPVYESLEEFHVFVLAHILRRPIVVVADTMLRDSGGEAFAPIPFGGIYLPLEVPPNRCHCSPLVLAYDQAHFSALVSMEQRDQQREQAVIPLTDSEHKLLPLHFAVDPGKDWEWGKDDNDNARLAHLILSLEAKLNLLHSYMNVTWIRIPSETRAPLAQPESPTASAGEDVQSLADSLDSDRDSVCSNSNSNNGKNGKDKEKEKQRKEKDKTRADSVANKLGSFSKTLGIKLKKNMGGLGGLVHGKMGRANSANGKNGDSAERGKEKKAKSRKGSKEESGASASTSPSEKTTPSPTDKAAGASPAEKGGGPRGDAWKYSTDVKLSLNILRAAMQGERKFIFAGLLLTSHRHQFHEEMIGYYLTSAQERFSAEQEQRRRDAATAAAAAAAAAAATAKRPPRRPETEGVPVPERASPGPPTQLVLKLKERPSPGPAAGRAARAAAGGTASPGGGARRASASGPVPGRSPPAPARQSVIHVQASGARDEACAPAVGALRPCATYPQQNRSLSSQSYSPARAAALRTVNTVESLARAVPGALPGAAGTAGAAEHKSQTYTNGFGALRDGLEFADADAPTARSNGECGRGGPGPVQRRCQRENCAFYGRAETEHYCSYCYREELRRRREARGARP
How it was run: as §1

UniProt Q9P2H5 = target: T3, UniProt Q9P2H5
T3 sequence (whole entry): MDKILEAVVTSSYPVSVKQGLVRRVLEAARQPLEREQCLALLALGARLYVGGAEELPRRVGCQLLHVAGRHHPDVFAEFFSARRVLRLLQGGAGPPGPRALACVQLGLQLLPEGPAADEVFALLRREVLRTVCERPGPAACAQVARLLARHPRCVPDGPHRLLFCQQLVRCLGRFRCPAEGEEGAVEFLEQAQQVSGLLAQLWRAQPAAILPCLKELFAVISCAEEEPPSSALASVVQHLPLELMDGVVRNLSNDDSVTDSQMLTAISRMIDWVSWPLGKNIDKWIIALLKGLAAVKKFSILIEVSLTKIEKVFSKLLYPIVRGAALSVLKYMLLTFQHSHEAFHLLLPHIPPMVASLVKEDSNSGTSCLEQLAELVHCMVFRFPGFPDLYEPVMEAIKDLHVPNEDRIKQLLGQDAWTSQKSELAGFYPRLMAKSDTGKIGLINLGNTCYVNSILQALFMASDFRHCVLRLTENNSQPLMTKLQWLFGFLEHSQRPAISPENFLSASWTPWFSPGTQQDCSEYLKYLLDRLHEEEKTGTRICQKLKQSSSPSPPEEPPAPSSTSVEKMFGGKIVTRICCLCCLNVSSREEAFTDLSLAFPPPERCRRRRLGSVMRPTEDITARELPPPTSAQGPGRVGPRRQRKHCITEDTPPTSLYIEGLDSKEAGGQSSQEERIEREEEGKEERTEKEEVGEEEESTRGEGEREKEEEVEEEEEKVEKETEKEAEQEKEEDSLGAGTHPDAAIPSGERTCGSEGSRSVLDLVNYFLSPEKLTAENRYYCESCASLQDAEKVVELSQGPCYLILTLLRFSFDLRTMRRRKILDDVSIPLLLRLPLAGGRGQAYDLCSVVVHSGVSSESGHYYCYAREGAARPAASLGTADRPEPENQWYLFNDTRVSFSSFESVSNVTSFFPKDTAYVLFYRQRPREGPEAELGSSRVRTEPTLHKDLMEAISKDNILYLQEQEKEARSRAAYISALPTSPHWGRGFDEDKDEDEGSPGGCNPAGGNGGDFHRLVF
How it was run: as §1

UniProt Q9UGI0 = target: T4, UniProt Q9UGI0
T4 sequence (whole entry): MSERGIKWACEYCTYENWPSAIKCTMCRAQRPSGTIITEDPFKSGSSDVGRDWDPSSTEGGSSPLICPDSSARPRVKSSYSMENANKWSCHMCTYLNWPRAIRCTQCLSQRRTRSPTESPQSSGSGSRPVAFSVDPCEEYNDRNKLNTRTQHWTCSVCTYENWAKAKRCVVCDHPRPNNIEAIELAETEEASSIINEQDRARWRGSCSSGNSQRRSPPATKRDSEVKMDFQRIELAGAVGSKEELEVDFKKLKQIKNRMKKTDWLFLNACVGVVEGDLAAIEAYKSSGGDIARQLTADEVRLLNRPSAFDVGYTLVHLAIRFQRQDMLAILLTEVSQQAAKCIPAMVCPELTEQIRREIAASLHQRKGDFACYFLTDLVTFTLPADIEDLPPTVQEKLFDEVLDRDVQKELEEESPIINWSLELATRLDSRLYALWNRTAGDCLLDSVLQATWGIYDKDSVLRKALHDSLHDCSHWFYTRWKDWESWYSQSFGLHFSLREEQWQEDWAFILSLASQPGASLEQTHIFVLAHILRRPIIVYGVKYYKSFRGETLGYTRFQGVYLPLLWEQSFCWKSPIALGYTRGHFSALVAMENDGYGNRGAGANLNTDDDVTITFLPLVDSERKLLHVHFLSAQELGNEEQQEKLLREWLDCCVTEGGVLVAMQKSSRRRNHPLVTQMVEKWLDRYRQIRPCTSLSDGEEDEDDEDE
How it was run: as §1

YOD1 = target: T5, YOD1 (UniProt Q5VVQ6)
T5 sequence (whole entry): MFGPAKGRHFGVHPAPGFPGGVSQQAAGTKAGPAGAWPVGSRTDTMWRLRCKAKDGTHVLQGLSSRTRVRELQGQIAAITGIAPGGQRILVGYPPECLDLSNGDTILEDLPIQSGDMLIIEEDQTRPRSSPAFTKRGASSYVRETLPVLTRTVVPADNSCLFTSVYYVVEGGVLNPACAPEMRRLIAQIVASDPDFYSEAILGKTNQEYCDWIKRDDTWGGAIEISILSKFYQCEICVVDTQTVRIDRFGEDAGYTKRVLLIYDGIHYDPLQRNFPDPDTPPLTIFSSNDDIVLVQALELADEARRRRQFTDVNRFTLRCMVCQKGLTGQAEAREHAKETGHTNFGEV
How it was run: as §1

Measured: log2 ratio of Biotin-Ahx-Ub-VS probe labelling

UniProt P51784, sequence (P51784 whole entry): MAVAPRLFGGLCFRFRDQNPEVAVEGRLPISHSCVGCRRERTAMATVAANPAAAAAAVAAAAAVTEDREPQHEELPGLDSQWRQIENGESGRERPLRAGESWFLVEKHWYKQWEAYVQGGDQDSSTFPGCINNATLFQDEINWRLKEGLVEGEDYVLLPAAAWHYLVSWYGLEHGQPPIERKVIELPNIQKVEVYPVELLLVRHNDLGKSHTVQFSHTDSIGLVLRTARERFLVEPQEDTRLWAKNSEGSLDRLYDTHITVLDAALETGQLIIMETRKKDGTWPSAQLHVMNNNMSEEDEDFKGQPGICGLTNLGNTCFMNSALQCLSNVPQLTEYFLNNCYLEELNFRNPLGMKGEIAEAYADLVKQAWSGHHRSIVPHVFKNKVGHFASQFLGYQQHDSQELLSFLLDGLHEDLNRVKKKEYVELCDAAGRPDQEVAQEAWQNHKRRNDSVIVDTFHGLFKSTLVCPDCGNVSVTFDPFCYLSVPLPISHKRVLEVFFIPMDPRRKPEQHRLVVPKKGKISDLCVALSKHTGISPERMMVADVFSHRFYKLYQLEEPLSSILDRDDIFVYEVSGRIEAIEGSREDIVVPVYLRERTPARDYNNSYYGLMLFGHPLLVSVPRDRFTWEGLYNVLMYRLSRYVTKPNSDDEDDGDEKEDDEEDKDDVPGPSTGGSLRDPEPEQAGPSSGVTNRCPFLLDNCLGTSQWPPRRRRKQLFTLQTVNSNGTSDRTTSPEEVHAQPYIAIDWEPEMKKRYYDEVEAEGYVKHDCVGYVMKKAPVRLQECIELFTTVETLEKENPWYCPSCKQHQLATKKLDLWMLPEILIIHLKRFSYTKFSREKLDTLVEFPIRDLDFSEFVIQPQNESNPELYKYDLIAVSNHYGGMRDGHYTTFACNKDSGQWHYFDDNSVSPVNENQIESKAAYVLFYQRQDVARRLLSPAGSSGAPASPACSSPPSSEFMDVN
UniProt O00507, sequence (O00507 whole entry): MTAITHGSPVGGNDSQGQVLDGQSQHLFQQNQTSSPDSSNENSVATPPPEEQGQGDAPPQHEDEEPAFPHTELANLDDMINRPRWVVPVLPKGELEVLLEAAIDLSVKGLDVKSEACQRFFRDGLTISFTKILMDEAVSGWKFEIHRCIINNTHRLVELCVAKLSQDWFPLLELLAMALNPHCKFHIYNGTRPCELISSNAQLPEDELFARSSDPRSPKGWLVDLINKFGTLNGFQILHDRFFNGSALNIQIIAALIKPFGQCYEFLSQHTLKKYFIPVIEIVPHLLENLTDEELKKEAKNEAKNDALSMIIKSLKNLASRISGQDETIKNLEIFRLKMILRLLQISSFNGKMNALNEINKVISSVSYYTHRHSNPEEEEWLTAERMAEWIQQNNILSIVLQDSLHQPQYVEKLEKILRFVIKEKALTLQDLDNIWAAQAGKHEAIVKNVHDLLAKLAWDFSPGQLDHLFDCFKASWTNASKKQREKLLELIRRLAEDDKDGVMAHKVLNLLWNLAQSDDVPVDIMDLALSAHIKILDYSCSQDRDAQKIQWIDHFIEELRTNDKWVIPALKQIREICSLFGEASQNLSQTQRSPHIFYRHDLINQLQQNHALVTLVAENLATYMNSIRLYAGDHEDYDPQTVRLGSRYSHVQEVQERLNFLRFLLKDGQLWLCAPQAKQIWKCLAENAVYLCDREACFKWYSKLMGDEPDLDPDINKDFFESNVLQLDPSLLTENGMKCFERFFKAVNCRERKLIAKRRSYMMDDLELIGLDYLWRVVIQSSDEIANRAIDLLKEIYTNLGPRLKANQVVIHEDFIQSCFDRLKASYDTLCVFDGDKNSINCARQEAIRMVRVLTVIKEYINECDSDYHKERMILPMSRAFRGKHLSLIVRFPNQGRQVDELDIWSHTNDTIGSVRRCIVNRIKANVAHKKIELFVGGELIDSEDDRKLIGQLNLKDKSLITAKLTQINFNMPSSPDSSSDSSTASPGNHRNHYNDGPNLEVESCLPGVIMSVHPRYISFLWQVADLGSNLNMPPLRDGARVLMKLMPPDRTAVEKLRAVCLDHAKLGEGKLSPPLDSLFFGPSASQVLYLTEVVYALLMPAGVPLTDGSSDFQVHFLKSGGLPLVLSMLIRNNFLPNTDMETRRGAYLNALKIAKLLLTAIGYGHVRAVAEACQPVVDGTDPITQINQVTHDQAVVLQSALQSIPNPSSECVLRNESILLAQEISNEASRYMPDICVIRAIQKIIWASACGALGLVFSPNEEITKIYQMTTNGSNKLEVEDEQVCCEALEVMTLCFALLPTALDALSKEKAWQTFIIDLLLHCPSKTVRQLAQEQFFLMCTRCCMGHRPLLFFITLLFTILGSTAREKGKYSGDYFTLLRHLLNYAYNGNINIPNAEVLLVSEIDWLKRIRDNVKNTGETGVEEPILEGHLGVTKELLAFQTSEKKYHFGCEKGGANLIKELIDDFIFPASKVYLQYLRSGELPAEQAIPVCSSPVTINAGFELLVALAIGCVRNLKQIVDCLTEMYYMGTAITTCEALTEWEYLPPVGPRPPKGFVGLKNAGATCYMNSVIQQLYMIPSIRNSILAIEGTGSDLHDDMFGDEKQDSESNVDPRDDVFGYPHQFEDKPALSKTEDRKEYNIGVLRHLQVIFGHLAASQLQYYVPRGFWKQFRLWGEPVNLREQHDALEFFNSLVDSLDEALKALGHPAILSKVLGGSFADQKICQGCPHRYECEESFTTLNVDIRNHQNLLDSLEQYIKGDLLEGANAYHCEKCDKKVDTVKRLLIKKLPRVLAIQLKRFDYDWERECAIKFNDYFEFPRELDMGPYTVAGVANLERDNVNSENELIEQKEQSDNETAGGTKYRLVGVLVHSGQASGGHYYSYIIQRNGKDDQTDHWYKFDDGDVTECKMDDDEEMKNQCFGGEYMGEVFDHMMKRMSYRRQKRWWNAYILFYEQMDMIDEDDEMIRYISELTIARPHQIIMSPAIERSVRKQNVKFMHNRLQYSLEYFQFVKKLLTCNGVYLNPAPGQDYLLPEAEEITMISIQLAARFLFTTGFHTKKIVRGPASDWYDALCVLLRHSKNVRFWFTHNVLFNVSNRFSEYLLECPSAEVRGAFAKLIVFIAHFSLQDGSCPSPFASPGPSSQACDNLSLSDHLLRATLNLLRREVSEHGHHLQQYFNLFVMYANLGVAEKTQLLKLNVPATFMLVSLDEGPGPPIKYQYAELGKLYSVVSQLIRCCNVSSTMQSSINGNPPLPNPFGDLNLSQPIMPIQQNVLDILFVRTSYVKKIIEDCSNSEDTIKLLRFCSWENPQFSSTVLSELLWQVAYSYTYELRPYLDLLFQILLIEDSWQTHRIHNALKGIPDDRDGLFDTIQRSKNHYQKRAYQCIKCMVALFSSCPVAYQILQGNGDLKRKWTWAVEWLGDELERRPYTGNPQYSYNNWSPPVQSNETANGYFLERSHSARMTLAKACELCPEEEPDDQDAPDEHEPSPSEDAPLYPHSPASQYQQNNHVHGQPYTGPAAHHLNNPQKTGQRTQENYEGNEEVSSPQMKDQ
UniProt O00487, sequence (O00487 whole entry): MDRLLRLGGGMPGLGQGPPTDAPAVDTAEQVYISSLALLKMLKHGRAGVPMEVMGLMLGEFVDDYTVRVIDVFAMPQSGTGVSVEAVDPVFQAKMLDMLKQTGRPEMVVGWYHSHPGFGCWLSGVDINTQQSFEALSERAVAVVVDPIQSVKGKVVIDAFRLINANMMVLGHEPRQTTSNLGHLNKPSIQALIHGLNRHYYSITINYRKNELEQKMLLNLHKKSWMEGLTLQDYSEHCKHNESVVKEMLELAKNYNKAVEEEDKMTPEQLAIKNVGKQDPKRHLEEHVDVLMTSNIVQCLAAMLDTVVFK

Cc1cnc2[nH]cc(CCNC(=O)CCl)c2c1
inactive: USP9X -0.0941 | UniProt O00487 0.0974 | UniProt O00507 -0.277 | UniProt P51784 0.0378 | UniProt Q5T2D3 -0.197 | UniProt Q8TE49 -0.5 | UniProt Q9P2H5 0.0093 | UniProt Q9UGI0 -0.444 | YOD1 -0.097

— the supplement of paper PMC11732987, “Enantioselective OTUD7B fragment discovery through chemoproteomics screening and high-throughput optimisation” (Communications Chemistry, 2025)
